Data taken from PubChem BioAssay (Tox21).
Values joined by “and” are separate entries in the source; they are usually repeats but may differ in a detail not shown here. Equal entries are not always repeated. Some compounds were tested as several samples or in several runs, with calls that do not always agree. Active and inactive are the calls of the source. Entries that show only a call come without a potency. Unless noted, calls come from the whole dose curve; as a rule, active = well fitted curve in the direction sought with a large enough effect in the repeat runs; inconclusive = weak or mixed curves; inactive = no such curve, though single readings can be large; an effect the other way counts as inactive or inconclusive.

Legend:
[1] = qHTS assay to identify small molecule antagonists of the glucocorticoid receptor (GR) signaling pathway - cell viability counter screen (AID 720693); note: nearly all actives have a fitted effect of over 55% in size; note: potency is the fitted concentration of half-maximal effect
[2] = qHTS assay for identifying genotoxic compounds that show differential cytotoxicity against isogenic chicken DT40 cell lines with known DNA damage response pathways - Rev3 mutant cell line (AID 743014); note: nearly all actives have a fitted effect of over 55% in size; note: potency is the fitted concentration of half-maximal effect
[3] = qHTS assay for identifying genotoxic compounds that show differential cytotoxicity against isogenic chicken DT40 cell lines with known DNA damage response pathways - Rad54/Ku70 mutant cell line (AID 743015); note: nearly all actives have a fitted effect of over 60% in size; note: potency is the fitted concentration of half-maximal effect
[4] = qHTS assay to identify small molecule antagonists of the androgen receptor (AR) signaling pathway - cell viability counter screen (AID 743033; note: nearly all actives have a fitted effect of over 45% in size; note: potency is the fitted concentration of half-maximal effect)
[5] = qHTS assay to identify small molecule antagonists of the androgen receptor (AR) signaling pathway using the MDA cell line - cell viability counter screen (AID 743041; note: nearly all actives have a fitted effect of over 45% in size; note: potency is the fitted concentration of half-maximal effect)
Summary of the method: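 MDA-kb2 AR-luc human breast carcinoma cells (MMTV-luciferase, AR/GR responsive) were treated with compounds plus R1881 agonist for 16 h at 37 °C. Viability was read as CellTiter-Fluor fluorescence in the same wells as the reporter assay.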

[6] = qHTS assay to identify small molecule antagonists of the thyroid receptor (TR) signaling pathway - cell viability counter screen (AID 743064); note: nearly all actives have a fitted effect of over 50% in size; note: potency is the fitted concentration of half-maximal effect
Summary of the method: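 In rat pituitary GH3.TRE-Luc reporter cells co-exposed to compound and 1 nM T3 for 23.5 h, cytotoxicity was assessed with CellTiter-Fluor in the same wells, read by fluorescence.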

[7] = qHTS assay to identify small molecule antagonists of the thyroid receptor (TR) signaling pathway (AID 743065); note: nearly all actives have a fitted effect of over 55% in size; note: potency is the fitted concentration of half-maximal effect
Summary of the method: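 GH3.TRE-Luc rat pituitary cells carrying two TR response elements driving luciferase were plated for 4 h, given compound plus 1 nM T3 (final), and incubated 23.5 h at 37 C. ONE-Glo luminescence measured reporter inhibition; CellTiter-Fluor fluorescence tracked cytotoxicity.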

[8] = target: Estrogen receptor (Homo sapiens) (UniProt P03372); experiment: qHTS assay to identify small molecule antagonists of the estrogen receptor alpha (ER-alpha) signaling pathway (AID 743069; active = well fitted curve in the direction sought with a large enough effect in the signal ratio in the repeat runs, not every such curve was filed as active; inconclusive = weak or mixed curves, or effect the other way; inactive = no such curve, though single readings can be large or run the other way; the % refers to the signal ratio; note: potency is the fitted concentration of half-maximal effect)
Summary of the method: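 HEK293 cells stably carrying an ER-alpha-UAS-bla beta-lactamase reporter were pre-cultured overnight in 2% charcoal-stripped FBS medium. Test compounds in DMSO were added together with 17beta-estradiol for 18 hr at 37C. Read-out was fluorescence after 2 hr with LiveBLAzer B/G FRET substrate at room temperature.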

[9] = target: Estrogen receptor (Homo sapiens) (UniProt P03372); experiment: qHTS assay to identify small molecule agonists of the estrogen receptor alpha (ER-alpha) signaling pathway using the BG1 cell line (AID 743079); settings: BG1Luc4E2 cells, ERE-luciferase agonist, 22 h; activation: at 70.3 µM (top of the series); note: nearly all actives have a fitted effect of over 20% in size
[10] = qHTS assay to identify small molecule antagonists of the estrogen receptor alpha (ER-alpha) signaling pathway using the BG1 cell line (AID 743080; calls by dose curve;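 note: BG1 cells stimulated with 17beta-estradiol alongside compound; nearly all actives have a fitted effect of over 25% in size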; note: potency is the fitted concentration of half-maximal effect); settings: BG1Luc4E2 ERE-luciferase antagonist mode, luminescence; activity change, negative = inhibition: at 70.3 µM (top of the series)
Summary of the method: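 Endogenous full-length ER-alpha in BG1-Luc-4E2 cells drives a stably integrated 4×ERE luciferase gene; compounds were tested against 17beta-estradiol over 21.5 h, with luminescence and multiplexed viability fluorescence recorded.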

[11] = qHTS assay to identify small molecule antagonists of the estrogen receptor alpha (ER-alpha) signaling pathway using the BG1 cell line - cell viability counter screen (AID 743081);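 note: compound given together with 17beta-estradiol as the ER stimulus; nearly all actives have a fitted effect of over 45% in size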
Aromatase (Homo sapiens) = Aromatase (Homo sapiens) (UniProt P11511); experiment: qHTS assay to identify aromatase inhibitors (AID 743083); note: nearly all actives have a fitted effect of over 55% in size; note: potency is the fitted concentration of half-maximal effect
[12] = qHTS assay to identify aromatase inhibitors - cell viability counter screen (AID 743084); note: potency is the fitted concentration of half-maximal effect
[13] = target: Androgen receptor (Homo sapiens) (UniProt P10275); experiment: qHTS assay to identify small molecule agonists of the androgen receptor (AR) signaling pathway using the MDA cell line (AID 743040; note: nearly all actives have a fitted effect of over 20% in size)
Summary of the method: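 MDA-kb2 breast carcinoma cells stably carrying an MMTV-driven luciferase reporter (AR- and GR-responsive) were seeded and held 5 h at 37C, 0% CO2, then exposed to compounds in DMSO for 16 h. Luminescence was read 30 min after ONE-Glo addition.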

[14] = target: Androgen receptor (Homo sapiens) (UniProt P10275); experiment: qHTS assay to identify small molecule antagonists of the androgen receptor (AR) signaling pathway using the MDA cell line (AID 743042; note: nearly all actives have a fitted effect of over 55% in size; note: potency is the fitted concentration of half-maximal effect)
Summary of the method: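 MDA-kb2 cells (human breast carcinoma, stably carrying an MMTV-luciferase reporter responsive to AR and GR) were plated at 3,000 cells/well and preincubated 5 hr at 37C, then given compound plus R1881 agonist for 16 h. ONE-Glo luminescence was read.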

[15] = test system: thyroid hormone receptor (rat, GH3 cells); experiment: qHTS assay to identify small molecule agonists of the thyroid receptor (TR) signaling pathway (AID 743066; calls by dose curve)
[16] = qHTS assay to identify small molecule antagonists of the estrogen receptor alpha (ER-alpha) signaling pathway - cell viability counter screen (AID 743074; calls by dose curve; note: nearly all actives have a fitted effect of over 45% in size; note: potency is the fitted concentration of half-maximal effect)
[17] = target: Estrogen receptor (Homo sapiens) (UniProt P03372); experiment: qHTS assay to identify small molecule agonists of the estrogen receptor alpha (ER-alpha) signaling pathway (AID 743075; calls by dose curve)
[18] = target: Androgen receptor (Homo sapiens) (UniProt P10275); experiment: qHTS assay to identify small molecule antagonists of the androgen receptor (AR) signaling pathway (AID 743035; active = well fitted inhibition curve with a large enough effect in the signal ratio in the repeat runs, not every such curve was filed as active; inconclusive = weak or mixed curves, or effect the other way; inactive = no such curve, though single readings can be large or run the other way; the % refers to the signal ratio; note: potency is the fitted concentration of half-maximal effect)
Summary of the method: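 Cell line: GeneBLAzer AR-UAS-bla GripTite (HEK293). Stimulus: R1881 added after compound. Exposure: 16 h, 37C, 5% CO2. Readout: LiveBLAzer B/G FRET fluorescence after 2 h at room temperature.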

[19] = qHTS assay for identifying genotoxic compounds that show differential cytotoxicity against isogenic chicken DT40 cell lines with known DNA damage response pathways - wild type cell line (AID 743012); note: potency is the fitted concentration of half-maximal effect; nearly all actives have a fitted effect of over 60% in size
Summary of the method: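 Quantitative HTS on parental DT40 cells: 40 h compound treatment at 37 C/5% CO2, with viability then determined by CellTiter-Glo luminescence. Values serve as the DNA repair-proficient reference for differential cytotoxicity.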

Sequence of Estrogen receptor (Homo sapiens) (P03372 whole entry, looked up): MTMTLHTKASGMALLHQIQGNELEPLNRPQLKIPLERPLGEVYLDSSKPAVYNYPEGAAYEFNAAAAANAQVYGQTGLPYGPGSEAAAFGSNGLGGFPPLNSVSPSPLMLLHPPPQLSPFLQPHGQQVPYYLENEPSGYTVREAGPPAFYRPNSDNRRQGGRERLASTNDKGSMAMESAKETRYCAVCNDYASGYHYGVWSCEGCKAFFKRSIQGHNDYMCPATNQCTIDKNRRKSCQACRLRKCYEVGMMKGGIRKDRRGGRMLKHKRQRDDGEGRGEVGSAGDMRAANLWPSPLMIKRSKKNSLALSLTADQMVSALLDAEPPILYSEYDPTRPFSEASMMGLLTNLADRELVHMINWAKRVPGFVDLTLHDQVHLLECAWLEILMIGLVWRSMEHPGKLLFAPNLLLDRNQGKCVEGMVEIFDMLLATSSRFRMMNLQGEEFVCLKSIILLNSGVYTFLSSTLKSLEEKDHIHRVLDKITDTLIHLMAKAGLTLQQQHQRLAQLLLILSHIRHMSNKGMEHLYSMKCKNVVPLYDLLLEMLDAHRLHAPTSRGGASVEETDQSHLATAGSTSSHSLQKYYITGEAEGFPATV
Sequence of Androgen receptor (Homo sapiens) (P10275 whole entry, looked up): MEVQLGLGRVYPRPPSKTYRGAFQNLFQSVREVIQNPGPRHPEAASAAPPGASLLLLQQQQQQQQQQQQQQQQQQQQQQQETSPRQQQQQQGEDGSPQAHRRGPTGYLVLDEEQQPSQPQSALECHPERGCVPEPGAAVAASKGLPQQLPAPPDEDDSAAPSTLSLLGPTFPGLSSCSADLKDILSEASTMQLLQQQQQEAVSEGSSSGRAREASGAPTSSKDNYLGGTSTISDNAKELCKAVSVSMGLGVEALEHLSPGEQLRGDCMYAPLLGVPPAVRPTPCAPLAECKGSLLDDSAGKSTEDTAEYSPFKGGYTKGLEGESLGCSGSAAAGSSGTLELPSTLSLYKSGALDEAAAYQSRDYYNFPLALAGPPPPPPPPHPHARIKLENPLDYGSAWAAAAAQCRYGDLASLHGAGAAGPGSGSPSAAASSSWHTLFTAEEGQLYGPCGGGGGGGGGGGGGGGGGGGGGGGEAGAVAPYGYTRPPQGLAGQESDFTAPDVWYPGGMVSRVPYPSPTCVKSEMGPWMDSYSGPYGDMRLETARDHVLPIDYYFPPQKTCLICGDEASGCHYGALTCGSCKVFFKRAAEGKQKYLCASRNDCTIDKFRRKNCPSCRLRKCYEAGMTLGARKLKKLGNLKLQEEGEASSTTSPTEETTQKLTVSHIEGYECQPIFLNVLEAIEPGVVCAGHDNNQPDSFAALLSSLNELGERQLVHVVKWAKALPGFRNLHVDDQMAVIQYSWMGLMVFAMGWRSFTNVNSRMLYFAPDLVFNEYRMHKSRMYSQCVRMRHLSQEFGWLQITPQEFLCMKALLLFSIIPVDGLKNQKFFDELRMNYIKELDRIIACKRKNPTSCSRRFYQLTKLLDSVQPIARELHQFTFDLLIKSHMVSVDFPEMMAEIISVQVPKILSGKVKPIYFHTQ
Sequence of Aromatase (Homo sapiens) (P11511 whole entry, looked up): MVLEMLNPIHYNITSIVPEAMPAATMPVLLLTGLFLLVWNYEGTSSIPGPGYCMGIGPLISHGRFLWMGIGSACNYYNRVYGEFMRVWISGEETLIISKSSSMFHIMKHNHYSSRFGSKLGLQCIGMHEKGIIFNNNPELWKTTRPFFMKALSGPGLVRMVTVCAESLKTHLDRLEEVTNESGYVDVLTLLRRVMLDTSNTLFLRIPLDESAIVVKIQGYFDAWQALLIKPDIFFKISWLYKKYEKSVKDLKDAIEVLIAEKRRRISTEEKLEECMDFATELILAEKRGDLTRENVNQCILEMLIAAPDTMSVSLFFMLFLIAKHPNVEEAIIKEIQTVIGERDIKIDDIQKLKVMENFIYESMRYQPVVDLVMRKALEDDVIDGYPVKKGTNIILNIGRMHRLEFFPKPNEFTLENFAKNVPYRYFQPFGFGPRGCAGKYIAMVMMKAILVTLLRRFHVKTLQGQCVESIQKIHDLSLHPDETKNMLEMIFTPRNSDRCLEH

| SMILES | Potency [1] | Potency [2] | Potency [3] | Potency [4] | Potency [5] | Potency [6] | Potency [7] | Potency [8] | Potency [9] | Potency [10] | Potency [11] | Potency (Aromatase (Homo sapiens)) | Potency [12] | Potency [13] | Potency [14] | Potency [15] | Potency [16] | Potency [17] | Potency [18] | Potency [19] |
| --- | --- | --- | --- | --- | --- | --- | --- | --- | --- | --- | --- | --- | --- | --- | --- | --- | --- | --- | --- | --- |
| C=C(c1ccc(C(=O)O)cc1)c1cc2c(cc1C)C(C)(C)CCC2(C)C | 13.4 µM (active) | 77 µM (active) | 68.6 µM (active) | inactive | inactive | 11.9 µM (active) and 13.7 µM (active) | 9.44 µM (active) and 9.69 µM (active) | 17.4 µM [fluorescent] (active) | inactive | 3.76 µM (active) | inactive | inactive and 61.1 µM (active) | inactive | – | – | – | – | – | – | – |
| CCCCCCCCCCCCN(CCO)CCO | 34.5 µM (active) | 0.172 µM (active) | 0.609 µM (active) | 43.5 µM (active) | 19.3 µM (active) | 17.2 µM (active) | – | – | – | 68.3 µM (active) | – | 30.5 µM (active) | 48.4 µM (active) | inactive | 15.3 µM (active) | inactive | 48.8 µM (active) | inactive | – | – |
| Brc1ccccc1-c1ccccc1 | inactive | 41 µM (active) | 41 µM (active) | inactive | inactive | – | – | – | – | – | – | – | – | – | – | inactive | – | – | – | – |
| O=C1OC(OC(=O)c2cccnc2Nc2cccc(C(F)(F)F)c2)c2ccccc21 (centres undefined) | inactive | inactive | inactive | inactive | inactive | – | 29.8 µM (active) | – | – | – | inactive | inactive | inactive | inactive | inactive | inactive | inactive | – | inactive | – |
| CC(COC(=O)c1ccccc1)OC(=O)c1ccccc1 (centres undefined) | inactive | inactive | 61.1 µM (active) | inactive | – | inactive | inactive | inactive | – | inactive | inactive | inactive | inactive | – | – | inactive | inactive | inactive | – | – |
| CCCCCCCCCCCCOC(=O)c1cc(O)c(O)c(O)c1 | 27.4 µM (active) and 34.7 µM (active) | 384 nM (active) and 273 nM (active) | 342 nM (active) and 217 nM (active) | 54.9 µM (active) | 54.5 µM (active) | 3.05 µM (active) and 2.43 µM (active) | – | 19.4 µM [inconclusive] (active) | – | – | – | 30.5 µM (active) and 27.3 µM (active) | 30.5 µM (active) and 61.1 µM (active) | – | – | inactive | 49 µM (active) | – | – | – |
| C1CC(COCC2CO2)CCC1COCC1CO1 (centres undefined) | inactive | 6.86 µM (active) | 19.3 µM (active) | inactive | inactive | – | 61.1 µM (active) | – | inactive | inactive | inactive | – | – | – | – | inactive | inactive | inactive | – | – |
| CC(C)=C1CC[C@@H](C)CC1=O | inactive | inactive | inactive | inactive | inactive | inactive | inactive | inactive | – | – | inactive | inactive | inactive | – | – | inactive | inactive | inactive | – | – |
| COC(=O)C1=C(C)NC(C)=C(C(=O)OCCCN2CCC(c3ccccc3)(c3ccccc3)CC2)C1c1cccc([N+](=O)[O-])c1 (centres undefined) | – | 6.68 µM (active) | 6.68 µM (active) | 21.3 µM (active) | – | 11.9 µM (active) | – | – | – | – | – | – | – | inactive | – | – | – | – | 16.9 µM (active) | 4.73 µM (active) |
| COc1cc(C(C)C)c2c(c1)S(=O)(=O)N(COc1cc(=O)n3cccc(OCCN4CCCCC4)c3n1)C2=O | inactive | 16.4 µM (active) | 13 µM (active) | – | inactive | – | 13 µM (active) | – | inactive | inactive | inactive | – | – | inactive | – | inactive | inactive | inactive | – | – |
| CCCCCCOc1cc(C)c(O)c(C)c1C | 49.6 µM (active) | 22 µM (active) | 15.5 µM (active) | – | inactive | 49.2 µM (active) | 55.1 µM (active) | – | inactive | – | inactive | 43.8 µM (active) | 49.2 µM (active) | – | – | inactive | inactive | inactive | – | – |
| COC(=O)[C@]1(C)CCC[C@@]2(C)[C@H]1CC=C1C=C(C(C)C)CC[C@@H]12 | inactive | – | 61.1 µM (active) | inactive | inactive | 48.6 µM (active) | – | – | – | – | inactive | – | – | – | – | inactive | inactive | – | – | – |
| CC(NCCC(c1ccccc1)c1ccccc1)c1ccccc1 (centres undefined) | – | 4.22 µM (active) | 5.31 µM (active) | 21.3 µM (active) | 23.7 µM (active) | 9.44 µM (active) | – | – | – | – | – | 29.8 µM (active) | – | inactive | 23.7 µM (active) | – | 23.9 µM (active) | – | 21.3 µM (active) | 2.98 µM (active) |
| CN(C)CCCN1c2ccccc2CCc2ccccc21 | inactive | 23.7 µM (active) and 9.69 µM (active) | 29.8 µM (active) and 9.69 µM (active) | – | inactive | 5.96 µM (active) | 23.7 µM (active) | – | – | – | inactive | inactive | inactive | – | – | inactive | inactive | – | – | – |
| Nc1ncnc2c1ncn2[C@@H]1O[C@H](COP(=O)(O)O)[C@@H](O)[C@H]1O | inactive | – | inactive | inactive | inactive | inactive | inactive | – | – | – | inactive | inactive | inactive | – | – | inactive | 21.3 µM (active) | – | – | – |
| CC1(C)C(=O)N(Br)C(=O)N1Br | inactive | – | – | inactive | inactive | inactive | inactive | – | – | – | inactive | inactive | inactive | inactive | inactive | inactive | inactive | – | inactive | – |
| CCN(CC)CCOC(=O)C1(C2CCCCC2)CCCCC1 | inactive | 21.1 µM (active) | 23.7 µM (active) | – | – | 26.6 µM (active) | 23.7 µM (active) | inactive | inactive | inactive | inactive | 29.8 µM (active) | – | inactive | inactive | inactive | inactive | inactive | – | – |
| CCNc1nc(NC(C)CC)nc(OC)n1 (centres undefined) | inactive | – | – | inactive | inactive | inactive | inactive | – | – | – | inactive | inactive | inactive | – | – | inactive | inactive | – | – | – |
| CCCCCCCC/C=C\CCCCCCCC(=O)NCc1ccc(O)c(OC)c1 | 21.3 µM (active) | – | 18.8 µM (active) | inactive | inactive | 6.68 µM (active) | 6.68 µM (active) | – | – | – | inactive | inactive | inactive | – | – | – | inactive | – | – | – |
